Measured values reported in PubChem BioAssay (NCATS).
Inconclusive results are not listed. Entries that show only a call come without a potency. Activity calls are given as the source filed them. Unless noted, calls come from the whole dose curve; as a rule, active = well fitted curve in the direction sought with a large enough effect; inconclusive = small, poorly fitted or top-dose-only effect, or another doubt; inactive = no such curve, though single readings can be large; an effect the other way counts as inactive or inconclusive. Where a SMILES comes first, the peptide text is derived from it. Bridges are numbered along the chain shown (N, C = ends). [ ]: non-standard residue; d: D form. hArg = N=C(N)NCCCC[C@H](N)C(=O)O; Mpa = O=C(O)CCS

Experiments:
[1] = Primary qHTS for small molecule stabilizers of the endoplasmic reticulum resident proteome: Secreted ER Calcium Modulated Protein (SERCaMP) assay (AID 1508630)
Summary of the method: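 The SH-SY5Y reporter protocol was run at 3 concentrations up to 38.3 uM (primary) or 11 concentrations (follow-up): 16 h compound, 100 nM thapsigargin for 4 h, then extracellular luciferase luminescence.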

[2] = A High-Content qHTS Against Drug Library for the Identification of Small Molecules that Inhibit DYT1 Early Onset Primary Dystonia-Associated Cell Pathology (AID 1645839; calls by dose curve)
Summary of the method: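 Cells were seeded and left for 24 h, then dosed with compound alongside tetracycline induction of mutant EGFP-TorsinA. They were incubated for 48 h, fixed in 4% paraformaldehyde, permeabilized and imaged for mislocalization (%pathology) and cell count.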

[3] = molecular target: Cytochrome P450 2C9 (Homo sapiens) (UniProt P11712); assay: Cytochrome P450 family 2 subfamily C member 9 (CYP2C9) small molecule antagonists: luciferase biochemical (cell-free) qHTS assay (AID 1645842; active = well fitted curve in the direction sought with a large enough effect in the repeat runs; an effect the other way counts as inactive or inconclusive; note: nearly all actives have a fitted effect of over 55% in size; note: potency is the fitted concentration of half-maximal effect)
Summary of the method: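 P450-Glo CYP2C9 system: proluciferin substrate with enzyme in mix containing 0.4% BSA, 10 min at room temperature, then NADPH regeneration solution added and incubated 1 h at 37C. Detection reagent stopped reaction; luminescence read after 20 min as RLU.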

[4] = Primary qHTS for inhibitors of nuclear receptor binding SET domain protein 2 (NSD2) in an isogenic RCH-ACV NSD2 p.E1099K mutant (9B) (AID 1645876); note: nearly all actives have a fitted effect of over 70% in size
[5] = Primary qHTS for inhibitors of nuclear receptor binding SET domain protein 2 (NSD2) in an RCH-ACV wild type WT cells (2C) (AID 1645877); note: nearly all actives have a fitted effect of over 70% in size
[6] = molecular target: Cytochrome P450 2D6 (Homo sapiens) (UniProt P10635); assay: Cytochrome P450 family 2 subfamily D member 6 (CYP2D6) small molecule antagonists: luciferase biochemical (cell-free) qHTS assay (AID 1645840; active = well fitted curve in the direction sought with a large enough effect in the repeat runs; an effect the other way counts as inactive or inconclusive; note: nearly all actives have a fitted effect of over 55% in size)
Summary of the method: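 P450-Glo CYP2D6 system: proluciferin substrate converted by enzyme to luciferin, read by luminescence proportional to activity. Enzyme-substrate mix with compound 10 min at room temperature, then NADPH regeneration 1 h before detection reagent.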

[7] = molecular target: Cytochrome P450 3A4 (Homo sapiens) (UniProt P08684); assay: Cytochrome P450 family 3 subfamily A member 4 (CYP3A4) small molecule antagonists: luciferase qHTS assay (AID 1645841; active = well fitted curve in the direction sought with a large enough effect in the repeat runs; an effect the other way counts as inactive or inconclusive; note: nearly all actives have a fitted effect of over 45% in size)
Summary of the method: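 P450-Glo CYP3A4 enzyme with proluciferin substrate preincubated 10 min with compound at room temperature, then NADPH regeneration 1 h. Luciferin detection reagent added for 20 min; luminescence recorded. Ketoconazole positive control.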

[8] = NCATS anti-infectives library activity on HEK293 viability as a counter-qHTS vs the C. elegans viability qHTS (AID 1745854)
Summary of the method: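 CellTiter-Glo luminescence, read on a CCD imager, scored viability of HEK293 cells after 24 hr compound exposure at 37C. Library tested in several concentrations, 1:5 steps, up to 41.7 uM; digitonin served as control.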

[9] = NCATS anti-infectives library activity on the primary C. elegans qHTS viability assay (AID 1745855; calls by dose curve); conditions: C. elegans worm area imaging, day 7; at 41.8 µM (top of the series)
Summary of the method: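 Titration-based screen in worms: eggs hatched overnight in M9, L1 larvae fed TOP10 capsules in S medium with compound, incubated 21 °C for 7 days; fluorescent objects gated by size and intensity at days 0, 3 and 7.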

[10] = Viability counterscreen for antagonist of constitutive androstane receptor (CAR) against the NCATS DSHEA and TCM libraries (AID 1794837);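 note: compound exposure lasted 24 h before viability reading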
Summary of the method: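 HepG2-CYP2B6-hCAR cells, 2,500/well, were exposed 24 hr at 37C to substances together with 48 uM CITCO (final). Viability was read as CellTiter-Fluor fluorescence (Ex/Em 405/540 nm) after 1 hr.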

[11] = Viability counterscreen for agonist of constitutive androstane receptor (CAR) against the NCATS DSHEA and TCM libraries (AID 1794838);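 note: HepG2 cells with CYP2B6 reporter and hCAR plus 0.75 µM PK11195 antagonist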
Summary of the method: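 HepG2-CYP2B6-hCAR cells (2,500/well) treated 24 h at 37C with compounds plus 0.75 uM PK11195; viability read by CellTiter-Fluor fluorescence, Ex/Em 405/540 nm.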

[12] = molecular target: Nuclear receptor subfamily 1 group I member 3 (Homo sapiens) (UniProt Q14994); assay: Primary qHTS for agonist of constitutive androstane receptor (CAR) against the NCATS DSHEA and TCM libraries (AID 1794839);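 note: HepG2 cells expressing human CAR with a CYP2B6 reporter plus PK11195 antagonist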
Summary of the method: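 HepG2-CYP2B6-hCAR cells, 2,500/well, attached 5 h, then dosed with 0.75 µM PK11195 (final) for 24 h at 37 °C. Luciferase luminescence read (ONE-Glo); CellTiter-Fluor viability (Ex/Em 405/540 nm) in same wells; CITCO positive control.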

Cytochrome P450 2D6 (Homo sapiens), sequence (P10635 whole entry, looked up): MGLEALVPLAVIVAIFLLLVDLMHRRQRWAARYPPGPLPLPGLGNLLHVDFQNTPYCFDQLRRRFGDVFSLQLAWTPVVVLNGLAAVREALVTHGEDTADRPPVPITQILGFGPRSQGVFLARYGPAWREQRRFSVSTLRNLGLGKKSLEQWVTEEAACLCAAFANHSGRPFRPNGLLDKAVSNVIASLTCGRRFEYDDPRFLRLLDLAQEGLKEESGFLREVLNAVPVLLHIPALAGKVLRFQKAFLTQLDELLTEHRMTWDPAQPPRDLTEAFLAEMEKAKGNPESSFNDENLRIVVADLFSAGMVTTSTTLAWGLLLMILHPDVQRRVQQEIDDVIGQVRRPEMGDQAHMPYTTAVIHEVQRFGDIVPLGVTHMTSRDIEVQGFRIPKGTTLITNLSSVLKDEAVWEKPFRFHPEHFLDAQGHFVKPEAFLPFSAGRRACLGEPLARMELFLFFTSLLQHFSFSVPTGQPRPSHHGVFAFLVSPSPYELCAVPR
Cytochrome P450 3A4 (Homo sapiens), sequence (P08684 whole entry, looked up): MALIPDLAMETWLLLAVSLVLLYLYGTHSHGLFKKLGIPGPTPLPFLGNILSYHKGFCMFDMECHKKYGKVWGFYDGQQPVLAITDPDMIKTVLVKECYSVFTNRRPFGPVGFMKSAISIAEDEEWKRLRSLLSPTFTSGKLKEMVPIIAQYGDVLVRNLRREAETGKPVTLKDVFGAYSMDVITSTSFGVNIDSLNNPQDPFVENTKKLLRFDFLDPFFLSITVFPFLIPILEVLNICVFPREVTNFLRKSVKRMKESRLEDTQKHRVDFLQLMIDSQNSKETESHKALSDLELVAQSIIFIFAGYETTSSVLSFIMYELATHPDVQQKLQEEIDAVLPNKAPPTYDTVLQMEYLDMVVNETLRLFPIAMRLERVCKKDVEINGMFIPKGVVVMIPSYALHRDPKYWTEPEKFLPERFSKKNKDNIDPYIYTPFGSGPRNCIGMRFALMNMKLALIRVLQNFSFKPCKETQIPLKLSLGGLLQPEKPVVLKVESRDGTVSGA
Cytochrome P450 2C9 (Homo sapiens), sequence (P11712 whole entry, looked up): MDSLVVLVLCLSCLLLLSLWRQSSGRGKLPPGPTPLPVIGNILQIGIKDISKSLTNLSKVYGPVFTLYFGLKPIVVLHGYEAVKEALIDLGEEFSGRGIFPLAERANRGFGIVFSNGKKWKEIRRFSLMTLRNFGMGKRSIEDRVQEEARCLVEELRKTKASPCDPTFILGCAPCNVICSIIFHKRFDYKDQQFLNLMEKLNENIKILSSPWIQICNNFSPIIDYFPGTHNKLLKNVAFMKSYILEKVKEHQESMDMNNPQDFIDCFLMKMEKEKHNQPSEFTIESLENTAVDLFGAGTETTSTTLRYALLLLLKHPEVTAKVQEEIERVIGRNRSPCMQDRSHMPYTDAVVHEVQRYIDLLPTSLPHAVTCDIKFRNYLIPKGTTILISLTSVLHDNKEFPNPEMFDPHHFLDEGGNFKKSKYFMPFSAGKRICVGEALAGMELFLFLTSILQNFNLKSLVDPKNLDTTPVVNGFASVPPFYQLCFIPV
Nuclear receptor subfamily 1 group I member 3 (Homo sapiens), sequence (Q14994 whole entry, looked up): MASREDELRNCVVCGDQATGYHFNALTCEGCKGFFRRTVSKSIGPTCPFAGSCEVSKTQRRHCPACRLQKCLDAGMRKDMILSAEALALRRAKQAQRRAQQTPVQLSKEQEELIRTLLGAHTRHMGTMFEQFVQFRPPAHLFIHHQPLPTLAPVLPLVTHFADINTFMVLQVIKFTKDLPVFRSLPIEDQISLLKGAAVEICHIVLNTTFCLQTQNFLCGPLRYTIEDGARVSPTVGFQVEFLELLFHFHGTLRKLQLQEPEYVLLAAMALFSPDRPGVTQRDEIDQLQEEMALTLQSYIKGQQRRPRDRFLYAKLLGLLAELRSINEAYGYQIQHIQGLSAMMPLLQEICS

## Cc1c(Cn2ccnc2)c2ccccc2n1CCC(=O)O
[1]
  outcome: inactive
[2]
  Potency: inactive
[3]
  Potency: 1950 nM (active)
[4]
  Potency: inactive
[5]
  Potency: inactive

## NC(=O)[C@@H]1CSSCCC(=O)N[C@@H](CCCCN=C(N)N)C(=O)NCC(=O)N[C@@H](CC(=O)O)C(=O)N[C@@H](Cc2c[nH]c3ccccc23)C(=O)N2CCC[C@H]2C(=O)N1 ([Mpa][hArg]GDWPC-NH2; disulfide 1-7)
[2]
  Potency: inactive
[6]
  Potency: inactive
[3]
  Potency: inactive

## CCCNC(C)(C)COC(=O)c1ccccc1
[1]
  outcome: inactive
[2]
  Potency: inactive
[4]
  Potency: inactive

## NCc1ccc(S(N)(=O)=O)cc1
[2]
  Potency: inactive
[6]
  Potency: inactive
[7]
  outcome: inactive
[8]
  outcome: inactive
[9]
  outcome: inactive

## CC(C)=CCC[C@@](C)(O)[C@H]1CC=C(C)CC1
[1]
  outcome: inactive
[2]
  Potency: inactive
[4]
  Potency: inactive
[10]
  outcome: inactive
[11]
  outcome: inactive
[12]
  outcome: inactive

## Cc1cc(=O)[nH]c(=S)[nH]1
[2]
  Potency: inactive
[6]
  Potency: inactive
[3]
  Potency: inactive

## O=C(O)c1cc(=O)c2ccccc2o1
[1]
  outcome: inactive
[6]
  Potency: inactive
[7]
  outcome: inactive
[3]
  Potency: inactive
[4]
  Potency: inactive
[5]
  Potency: inactive

## O=C(CCBr)N1CCN(C(=O)CCBr)CC1
[1]
  outcome: inactive
[2]
  Potency: inactive
[3]
  Potency: inactive
[4]
  Potency: inactive
[5]
  Potency: inactive

## Nc1ccc(C(=O)Oc2ccccc2)c(O)c1
[1]
  outcome: inactive
[2]
  Potency: inactive
[6]
  Potency: inactive
[4]
  Potency: inactive
[5]
  Potency: inactive

## O=C(CN1CCNCC1)NC1CCCCC1
[2]
  Potency: inactive
[6]
  Potency: inactive
[7]
  outcome: inactive
[3]
  Potency: inactive
[4]
  Potency: inactive
[5]
  Potency: inactive

## CC(=O)NCc1c(I)c(NC(C)=O)c(I)c(C(=O)O)c1I
[1]
  outcome: inactive
[2]
  Potency: inactive
[3]
  Potency: inactive
[4]
  Potency: inactive
[5]
  Potency: inactive

## C/C=C/C(=O)N(CC)c1ccccc1C
[2]
  Potency: inactive
[6]
  Potency: inactive
[7]
  outcome: inactive
[3]
  Potency: inactive
[4]
  Potency: inactive
[5]
  Potency: inactive
